Screen size: about 410,000 compounds; about 5,000 (1.2%) were called active. Roughly 13% stayed inconclusive and do not appear here. This is one part of a sample in which actives are shown more often than they occur. Calls follow the shape of the dose curve; as a rule, active = well fitted inhibition curve with a large enough effect; inconclusive = small, poorly fitted or top-dose-only effect; inactive = no such curve, though single readings can be large or run the other way.
Potency is read from the fitted curve at half-maximal effect.

A short description of the assay: qHTS for Inhibitors of TGF-b. Also: nearly all actives have a fitted effect of over 65% in size. As to conditions: HepG2 CAGA-GFP TGF-b/SMAD3 reporter, GFP fluorescence, 18 h, TGF-beta stimulated, 500 pg/mL final; series mostly up to 46.1 µM; activity, negative = inhibition: at the top concentration. An excerpt: TGF-b is a main component in the TGF-b signaling pathway which plays diverse roles in cellular and development pathways. TGF-b is the mediated by the transcription factors Smads. Although the Smad-dependent pathway is the primary canonical TGF-b signaling node, TGF-b1 can also activate alternative signaling pathways, including those involving MAPK (ERK, JNK and p38). This interaction may mediate or enhance Smad-dependent responses, or can exert Smad-independent effects. The complexity of this signaling cascade allows the TGF-b superfamily to perform unique, overlapping or redundant functions. We believe that targeting the TGF-beta pathway at the Smad-transcription factor level may eliminate the consequences of disrupting the entire pathway and offer specificity without affecting other signaling pathways. Smad3 is the primary transducer of TGF-b's signals and Smad3 regulates many functions attributed to TGF-b signaling. We hypothesize that Smad3 inhibitors will selectively eliminate Smad3-specific TGF-beta signals without undesired off-target effects. We aim to identify Smad3-small molecule antagonists using a quantitative high throughput screening (qHTS) approach.
A high-throughput assay was developed to screen the NIH Molecular Libraries Small Molecule Repository (MLSMR). This is a cell based assay, where TGF-b is tagged with GFP. A counterscreen is run that looks at cytotoxicity (please see summary AID).
MH087449NIH Chemical Genomics Center [NCGC]
NIH Molecular Libraries Probe Centers Network [MLPCN]
Assay Submitter (PI): Sushil Rane, National Institute of […]
Suspensions of trypsinized HEPG2 CAGA-GFP cells were dispensed into white, tissue culture-treated, solid 1536-well plates at 5uL/well (1000 cells/well final concentration) in DMEM medium supplemented with 1% FBS. Plates were incubated at 37 degrees C for 2 hours, after which 23 nL of compounds or DMSO were delivered to each well using a pin tool. One uL of recombinant TGF-beta in DMEM (1% FBS) was then dispensed (500 pg/mL final concentration), and plates were incubated at 37 degrees C for 18 hours. The plates were measured on an Acumen eX3 Explorer plate reader for GFP fluorescence (ex488/em500-530). GFP values were calculated by determining the mean GFP fluorescence of individual cells, and compiling these values for each well to determine a total well GFP signal. The %Activity was determined from the corrected fluorescence values. A titration of the known TGF-B inhibitor SB431542 was included to monitor plate performance, while unstimulated HEPG2 (-TGF-B) control wells were used to normalize %Activity of identified inhibitors; unstimulated wells corresponded to 100%Activity (full inhibition), while stimulated cell controls (+DMSO) were used to normalize 0%Activity (no inhibition).
Concentration-response curves were fitted to the signals arising from the resulting fluorescence. The concentration-effect curves were then classified based on curve quality (r2), response magnitude and degree of measured activity, and compounds were subsequently categorized based on their curve class.
A general note: qHTS replaces the single test concentration by a dilution series.
Turning to `CC(C)c1ccccc1OCC(O)CN(CC(O)COc1cccc2ccccc12)C(C)C` (stereo unspecified), the Potency is 15.8 µM (active).

Turning to `Cc1c(Cl)cccc1NC(=O)C1CCCN(c2ncnc3onc(C)c23)C1` (stereo unspecified), the “activity, negative = inhibition” value was -13.3% (inactive).

`COCCNC(=O)CSc1c(C)cnc2c1c(=O)n(C)c(=O)n2C`: the “activity, negative = inhibition” value is 17.4% (inactive).

Take `Cc1cc2c(C)nc(N/N=C/c3ccccc3)nc2o1`: the “activity, negative = inhibition” value was 1.98% (inactive).

In the case of `CCS(=O)(=O)N1CCc2cc(C(=O)N3CCN(c4ccccc4OC)CC3)ccc21`, the “activity, negative = inhibition” value is -25.2% (inactive).

With `Cc1ccc(CNC(=O)C2CCCN(S(C)(=O)=O)C2)cc1` (stereo unspecified), the “activity, negative = inhibition” value was 3.69% (inactive).

As for `CN1c2ccc(Cl)cc2-c2nc(SCC(=O)Nc3cc(F)ccc3F)ncc2S1(=O)=O`, the “activity, negative = inhibition” value was 8.76% (inactive).

As to `Cn1c(=O)n(C)c2cc(C(=O)Nc3ccc(Br)cc3)ccc21`, the “activity, negative = inhibition” value was -1.4% (inactive).

For `O=c1cc(CN2CCCCCCC2)c2c(ccc3ccccc32)o1`, the “activity, negative = inhibition” value is 0.276% (inactive).

For the molecule `CC1=C(c2ccc(C)cc2)S(=O)(=O)NC1=NCCCN1CCN(c2cc(C)ccc2C)CC1`, the Potency was 20 µM (active).

`COc1cc(NC(=O)c2cncc(-c3ccc(C#N)cc3)c2)cc(C(=O)Nc2cccc(C(F)(F)F)c2)c1`: the “activity, negative = inhibition” value was -10.5% (inactive).

With `CCOc1cccc(NC(=O)c2ccc(F)c(S(=O)(=O)N(CC)c3cccc(C)c3)c2)c1`, the “activity, negative = inhibition” value was -2.74% (inactive).

For the molecule `COc1cc(C(=O)CCc2ccc3c(c2)OCO3)cc(OC)c1OC`, the “activity, negative = inhibition” value was 5.53% (inactive).

In the case of `Cc1ccccc1C(=O)Nc1cc(C)c(O)c(-c2nc3ccccc3o2)c1`, the “activity, negative = inhibition” value is -8.84% (inactive).

In the case of `Cc1cc(C)cc(NC(=O)CSc2nc(=O)n(CCN3CCOCC3)c3c2CCC3)c1`, the “activity, negative = inhibition” value is -26.2% (inactive).

With `N#C/C=C/N1CCN(Cc2ccc3c(c2)OCO3)CC1`, the “activity, negative = inhibition” value is 1.39% (inactive).

For `COc1cc(NC(=O)c2nc3ccccc3nc2C)cc(OC)c1OC`, the “activity, negative = inhibition” value was 25.6% (inactive).

`Cc1cccc(C)c1NC(=O)C(Cl)C(=O)c1ccccc1` (stereo unspecified): the Potency was 11.2 µM (active).

For `Cc1oc(-c2ccccc2)nc1Cn1c(SCc2cccc(C(F)(F)F)c2)nc2cccnc21`, the Potency is 15.8 µM (active).

As to `CN1c2ccc(C=O)c3c(C=O)ccc(c23)N(C)C1(C)C`, the Potency was 20 µM (active).

Turning to `O=C(c1cnn2c1NC(=C1CC1)C=C2C(F)F)N1CCc2ccccc2C1`, the “activity, negative = inhibition” value is -8.04% (inactive).

With `O=C(Nc1nnc(S(=O)(=O)N2CCCCCC2)s1)c1cccc(Br)c1`, the Potency is 10 µM (active).

Regarding `CCOc1ccc(N2CC(c3nc4ccccc4n3CCOc3ccc(OC)cc3)CC2=O)cc1` (stereo unspecified), the “activity, negative = inhibition” value is -16.7% (inactive).

In the case of `COc1ccc(NC(=O)C(=O)NCc2ccco2)cc1`, the “activity, negative = inhibition” value was 4.07% (inactive).

For the molecule `CC(=O)c1nn(-c2ccc(OC(F)(F)F)cc2)nc1Nc1ccccc1`, the “activity, negative = inhibition” value is -3.72% (inactive).

As for `CC(C)c1ccc(NC(=O)c2cc(S(=O)(=O)N3CCc4ccccc4C3)ccc2F)cc1`, the “activity, negative = inhibition” value was 17.2% (inactive).

Consider `Cc1nnc(SCC(=O)NCc2ccccc2Cl)c2nn(-c3ccccc3)c(C)c12`, for which the “activity, negative = inhibition” value was -6.97% (inactive).

As for `NC1=CC(=O)C(=O)c2cccnc21`, the Potency is 7.94 µM (active).

On to `COC(=O)c1cnn(-c2ccc(C(=O)Nc3ccc(OC(F)(F)F)cc3)cc2)c1N`, for which the “activity, negative = inhibition” value is -19.7% (inactive).

On to `Cc1ccc(-c2nnc(SCc3ccccc3C)o2)cc1`, for which the “activity, negative = inhibition” value is -13.1% (inactive).

On to `CCc1ccc(CNC(=O)C2CCN(c3nn4cc(-c5ccc(F)cc5)nc4s3)CC2)cc1`, for which the “activity, negative = inhibition” value is -1.09% (inactive).

Consider `Cc1cccc(NC(=O)C2CCCN(C(=O)NCc3ccccc3)C2)c1C` (stereo unspecified), for which the “activity, negative = inhibition” value is -10.4% (inactive).

As to `O=C(Nc1ccccc1Cl)N1CCC(CN2CCCCC2)CC1`, the “activity, negative = inhibition” value was -3.76% (inactive).

As to `Cc1ccc(S(=O)(=O)c2nnn3c2nc(N2CCN(c4ccccc4F)CC2)c2cc(Cl)ccc23)cc1C`, the “activity, negative = inhibition” value is 8.18% (inactive).

Consider `Cc1ccc(S(=O)(=O)/N=S(\C)C(C)C)cc1` (stereo unspecified), for which the “activity, negative = inhibition” value is 26% (inactive).

Take `O=C(Nc1ccc2nc(SCCOc3ccccc3Cl)sc2c1)c1ccco1`: the “activity, negative = inhibition” value is -17.7% (inactive).

On to `CCCCN1CC(c2nc3ccccc3n2CCCCOc2ccc(C)cc2C)CC1=O` (stereo unspecified), for which the Potency was 11.2 µM (active).

Consider `c1ccc2cc3c(NCCN4CCOCC4)ccnc3cc2c1`, for which the Potency is 3.98 µM (active).

As for `O=C(CSc1ccccc1)Nc1nnc(/C=C/c2ccccc2)s1`, the “activity, negative = inhibition” value is 4.29% (inactive).

Turning to `Cc1nn(Cc2ccc(Cl)cc2)c(Cl)c1/C=N/NC(=O)CNc1ccccc1F`, the “activity, negative = inhibition” value is 0% (inactive).

For the molecule `CN(C)C(CNC(=O)c1cc2ccccc2o1)c1ccccc1` (stereo unspecified), the “activity, negative = inhibition” value is -11.8% (inactive).

With `COc1ccc(/C=C/c2nnc(NC(=O)C(C)C)s2)cc1`, the “activity, negative = inhibition” value was 3.59% (inactive).

Turning to `CCCc1nn2c(=O)cc(COC(=O)c3ccc(NC(=O)COc4ccc(F)cc4)cc3)nc2s1`, the “activity, negative = inhibition” value is -0.265% (inactive).

For the molecule `O=C(NC1CCN(Cc2ccccc2)CC1)c1ccc(Cn2c(=O)c3ccccc3n(Cc3cccc(F)c3)c2=O)cc1`, the “activity, negative = inhibition” value is -6.31% (inactive).

Consider `CCCn1c2ccccc2c2cnn(CC(=O)NCCCOC(C)C)c(=O)c21`, for which the “activity, negative = inhibition” value was -16.6% (inactive).

Turning to `Cc1ccccc1C(CC(=O)c1cccs1)C(C#N)C#N` (stereo unspecified), the Potency is 20 µM (active).
